The panel holds about 83,000 compounds, 20% with a hit somewhere; the sample as a whole holds those more often.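 Negative percent growth values reflect cell death: -40 means 40% of the cells present at the start died, and -100 means all died.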 A number with no mark means an inactive call. The source made the active and inactive calls. How the source made its calls: active means growth percent below 10; inactive means the rest.
Each compound was assayed on MDA-MB-468 breast (assay: NCI-60 one-dose screen, 48 h (100 = growth as untreated, 0 = no growth, -100 = all killed)). Conditions: 10 µM unless noted.

Compound	growth
O=c1c2cccc3c(Nc4ccc(Br)cn4)ccc(c32)c2nc3ccccc3n12	-64.7% (active)
O=C1N/C(=N/N=C(c2ccccc2)c2ccccc2)S/C1=C\c1ccc(Br)cc1	103%
COc1ccc(-c2cnc(NC(=O)CCCCCCNC(=O)C(O)(O)C(F)(F)F)s2)cc1	-33.6% (active)
COc1ccc(/C=C/C(=O)c2cc3c(N)c(C(=O)Nc4ccccc4)sc3nc2C)cc1	15.3%
CCCC(=O)OCC(COC(=O)CCC)OC(=O)CCC	89%
O=C(CCCCCCc1nc2ccc(Br)cc2[nH]1)NO	-1.04% (active)
C[C@H]1O[C@@H](O[C@H]2[C@@H](O)C[C@H](O[C@H]3[C@@H](O)C[C@H](O[C@H]4CC[C@]5(C)C6CC[C@]7(C)[C@@H](C8=CC(=O)OC8)CC[C@]7(O)C6CC[C@@H]5C4)O[C@@H]3C)O[C@@H]2C)C[C@H](O)[C@@H]1O (stereo not given in full)	-60% (active)
Cn1cnc2nc[nH]c2c1=S	107%
CCCCCCNC(=O)Oc1ccc(/C(=C(\C)c2ccccc2)c2ccc(OCCN(CC)CC)cc2)cc1	74.9%
COc1nc2c(c(=O)n1C)CN(c1ccccc1)C(=O)CN2C	4.41% [100 µM] (active)
c1ccc2c(c1)Sc1ccccc1S2	93.7%
C/C(Cc1ccc(Cl)cc1)=C(/c1ccccc1)c1ccc(OCCN)cc1	97.2%
COC(OC)c1ccccc1	107%
CN1CCN(c2ccc(-c3cnc4c(-c5csc6ccccc56)cnn4c3)cc2)CC1	-26.8% (active)
OB(O)c1ccsc1-c1nc2ccc3[nH]ncc3c2c2c1CCCC2	8.64% (active)
CC1(C)OC2C(CO)OC(n3ccc(=O)[nH]c3=O)C2O1 (stereo not given)	127%
NNCCc1ccc(NC(=O)CCCc2ccc(C(=O)Nc3ccccc3N)cc2)cc1	72.9%
O=C(Nc1ccccc1)P(=O)(O)c1ccccc1	94.3%
Cn1c([N+](=O)[O-])cnc1/C=C1\Oc2ccc(Cl)cc2C1=O	7.19% (active)
CCOc1nc(-c2ccccc2)cc2c(O)c(C(=O)N/N=C/c3ccc(OC)cc3)[nH]c(=O)c12	61.9%
COc1nccc2cc3c(=O)n4c(cc5ccccc54)c(=O)n3c12	89.4%
CC[C@H](C)[C@@H]1NC(=O)[C@H]([C@@H](C)O)NC(=O)C(Cc2ccccc2)NC(=O)[C@@H]2CCCN2C(=O)C(C(C)C)NC(=O)C(Cc2ccccc2)NC(=O)CNC(=O)[C@@H]2CCCN2C1=O (stereo not given in full)	53%
CN(C)c1ccc(/C=C/C(=O)c2ccc(NC(N)=O)cc2)cc1	81%
C#C[C@@]1(O)[C@@H](CO)O[C@@H](n2cc(I)c3c(N)ncnc32)[C@@H]1O	-37.7% (active)
N#Cc1c(Nc2ccccc2)nc2n(c1=O)-c1ccccc1Sc1ccccc1-2	72.8%

— PubChem BioAssay (NCI)
